# Test results taken from the supplement of paper PMC9942566.
# ± gives the standard deviation of the averaged measurements.
# Tested on: Serratia marcescens K904 PosmB-luxCDABE reporter (pMQ747)
# Test: PosmB-lux reporter fold induction (RLU/OD600 relative to no-compound control), highest over Biolog concentrations; higher = stronger reporter activation
# Conditions: ΔrcsB mutant CMS5177; 4 h
# Experimental: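 Serratia marcescens K904 (wild type) or its isogenic ΔrcsB mutant, carrying the Rcs-dependent PosmB-luxCDABE reporter plasmid pMQ747, was grown in LB at OD600 0.1 in Biolog Phenotype MicroArray plates PM11-20 for 4 h at 30-32°C. Each compound is present at 3-4 proprietary concentrations (not stated); per the Fig. S1 legend the value given is the highest fold over those wells. Three independent trials.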
row,SMILES,PosmB-lux reporter fold induction
1,"CN(C)CCCN1c2ccccc2Sc2ccc(Cl)cc21 [chlorpromazine] (Biolog plate: PM17, well positions: D9-12)",1.63 ± 0.49
2,"NCC[C@H](O)C(=O)N[C@@H]1C[C@H](N)[C@@H](O[C@H]2O[C@H](CN)[C@@H](O)[C@H](O)[C@H]2O)[C@H](O)[C@H]1O[C@H]1O[C@H](CO)[C@@H](O)[C@H](N)[C@H]1O [Amikacin] (Biolog plate: PM11, well positions: A2-4)",1 ± 0.088
3,"O=C1OC(CN2CCOCC2)CN1/N=C/c1ccc([N+](=O)[O-])o1 (stereo not given) [Furaltadone] (Biolog plate: PM14, well positions: A5-8)",1.51 ± 0.47
4,"CO[C@H]1/C=C/O[C@@]2(C)Oc3c(C)c(O)c4c(O)c(cc(O)c4c3C2=O)NC(=O)/C(C)=C\C=C\[C@H](C)[C@H](O)[C@@H](C)[C@@H](O)[C@@H](C)[C@H](OC(C)=O)[C@@H]1C [rifamycin SV] (Biolog plate: PM16, well positions: E9-12)",35.4 ± 1.7
5,"NC[C@H]1O[C@H](O[C@H]2[C@H](O)[C@@H](O[C@H]3O[C@H](CO)[C@@H](O)[C@H](N)[C@H]3O)[C@H](N)C[C@@H]2N)[C@H](N)C[C@@H]1O [Tobramycin] (Biolog plate: PM12, well positions: F1-4)",1.52 ± 0.67
6,"O=C(O)c1cn(C2CC2)c2cc(N3CCNCC3)c(F)cc2c1=O [ciprofloxacin] (Biolog plate: PM20, well positions: D5-8)",1.49 ± 0.33
7,"CC(C)c1nc2nc(N)nc(N)c2nc1C(C)C [2,4-Diamino-6,7-diisopropyl-pteridine] (Biolog plate: PM12, well positions: E1-4)",2.91 ± 0.33
8,"Cc1ccccc1C(OCCN(C)C)c1ccccc1 (stereo not given) [orphenadrine] (Biolog plate: PM20, well positions: B1-4)",1.4 ± 0.12
9,"c1cnc2c(c1)ccc1cccnc12 [1,10-Phenanthroline] (Biolog plate: PM15, well positions: C9-12)",1.32 ± 0.23
10,"CCOc1ccc2ccccc2c1C(=O)N[C@@H]1C(=O)N2[C@@H]1SC(C)(C)[C@@H]2C(=O)O [Nafcillin] (Biolog plate: PM11, well positions: D9-12)",1.05 ± 0.14
11,"CC1(C)S[C@@H]2[C@H](NC(=O)C(C(=O)O)c3ccccc3)C(=O)N2[C@H]1C(=O)O (stereo not given in full) [Carbenicillin] (Biolog plate: PM12, well positions: A9-12)",1.03 ± 0.29
12,"CC1=CC(=O)c2ccccc2C1=O [Menadione] (Biolog plate: PM15, well positions: G9-12)",0.917 ± 0.14
13,"O=C1CN(/N=C/c2ccc([N+](=O)[O-])o2)C(=O)N1 [Nitrofurantoin] (Biolog plate: PM14, well positions: E5-8)",1.19 ± 0.084
14,"NO [hydroxylamine] (Biolog plate: PM19, well positions: G9-12)",1.39 ± 0.47
15,"Nc1ccc(S(=O)(=O)Nc2ccc(Cl)nn2)cc1 [sulfachloro-pyridazine] (Biolog plate: PM17, well positions: C5-8)",1.63 ± 0.15
16,"[Cl][Mn][Cl] [Manganese chloride] (Biolog plate: PM13, well positions: G5-8)",1.41 ± 0.043
17,"OCC(O)CS (stereo not given) [thioglycerol] (Biolog plate: PM19, well positions: H5-8)",1.08 ± 0.56
18,"Nc1ncn([C@@H]2O[C@H](CO)[C@@H](O)[C@H]2O)c(=O)n1 [5-azacytidine] (Biolog plate: PM16, well positions: E5-8)",2.23 ± 0.64
19,"O=P(O)(O)OP(=O)(O)O [sodium pyrophosphate decahydrate] (Biolog plate: PM18, well positions: A5-8)",0.615 ± 0.16
20,"NCC(=O)O [Glycine] (Biolog plate: PM13, well positions: F5-8)",1.39 ± 0.27

row,SMILES,PosmB-lux reporter fold induction
1,"Cn1nnnc1SCC1=C(C(=O)O)N2C(=O)[C@@H](NC(=O)[C@H](OC=O)c3ccccc3)[C@H]2SC1 [cefamandole nafate] (Biolog plate: PM17, well positions: G5-8)",1.52 ± 0.36
2,"CN(C)c1ccc(O)c2c1C[C@H]1C[C@H]3[C@H](N(C)C)C(O)=C(C(N)=O)C(=O)[C@@]3(O)C(O)=C1C2=O [Minocycline] (Biolog plate: PM11, well positions: C9-12)",1.8 ± 0.42
3,"CCCCCCCCCCCC[N+](C)(C)CCOc1ccccc1 [Domiphen bromide] (Biolog plate: PM15, well positions: D5-8)",2.39 ± 0.17
4,"Cc1onc(-c2ccccc2)c1C(=O)N[C@@H]1C(=O)N2[C@@H]1SC(C)(C)[C@@H]2C(=O)O [Oxacillin] (Biolog plate: PM12, well positions: B1-4)",1.31 ± 0.52
5,"CO/N=C(\C(=O)N[C@@H]1C(=O)N2C(C(=O)O)=C(CSc3nc(=O)c(O)nn3C)CS[C@H]12)c1csc(N)n1 [Ceftriaxone] (Biolog plate: PM11, well positions: G1-4)",1.12 ± 0.14
6,"[Cl][Cu][Cl] [Cupric chloride] (Biolog plate: PM13, well positions: H1-4)",1.06 ± 0.1
7,"Cc1ncc([N+](=O)[O-])n1CC(O)CCl (stereo not given) [ornidazole] (Biolog plate: PM20, well positions: C9-12)",1.59 ± 0.49
8,"O=C(N[C@H](CO)[C@H](O)c1ccc([N+](=O)[O-])cc1)C(Cl)Cl [Chloramphenicol] (Biolog plate: PM14, well positions: F1-4)",1.87 ± 1.1
9,"CC1(C)S[C@@H]2[C@H](NC(=O)C(C(=O)O)c3ccccc3)C(=O)N2[C@H]1C(=O)O (stereo not given in full) [Carbenicillin] (Biolog plate: PM14, well positions: G5-8)",1.05 ± 0.096
10,"C1COCCOCCOCCOCCOCCO1 [18-crown-6 ether] (Biolog plate: PM20, well positions: D9-12)",1.53 ± 0.55
11,"NC[C@@H]1O[C@H](O[C@H]2[C@@H](O)[C@H](O[C@@H]3[C@@H](O)[C@H](N)C[C@H](N)[C@H]3O[C@H]3O[C@H](CN)[C@@H](O)[C@H](O)[C@H]3N)O[C@@H]2CO)[C@H](N)[C@@H](O)[C@@H]1O [Neomycin] (Biolog plate: PM11, well positions: F9-12)",1.31 ± 0.23
12,"CO[C@@H]1[C@@H](O[C@@H]2O[C@H](C)[C@@H](O[C@H]3C[C@@](C)(O)[C@@H](OC(=O)CC(C)C)[C@H](C)O3)[C@H](N(C)C)[C@H]2O)[C@@H](CC=O)C[C@@H](C)[C@@H](O)/C=C/C=C/C[C@@H](C)OC(=O)C[C@H]1OC(C)=O [josamycin] (Biolog plate: PM19, well positions: A2-4)",9.66 ± 6.6
13,"CCn1cc(C(=O)O)c(=O)c2ccc(C)nc21 [Nalidixic Acid] (Biolog plate: PM11, well positions: E9-12)",8.63 ± 3.1
14,"CC(CN1c2ccccc2Sc2ccccc21)N(C)C (stereo not given) [Promethazine] (Biolog plate: PM14, well positions: H5-8)",1.43 ± 0.21
15,"O=[Si](O)O [sodium metasilicate] (Biolog plate: PM18, well positions: E1-4)",0.928 ± 0.32
16,"O=c1ccc2ccc(O)cc2o1 [umbelliferone] (Biolog plate: PM19, well positions: C5-8)",0.964 ± 0.57
17,"Cn1cnc([N+](=O)[O-])c1Sc1ncnc2[nH]cnc12 [azathioprine] (Biolog plate: PM18, well positions: B9-12)",0.729 ± 0.15
18,"CNC(C)C1CCC(N)C(OC2C(N)CC(N)C(OC3OCC(C)(O)C(NC)C3O)C2O)O1 (stereo not given) [Gentamicin] (Biolog plate: PM11, well positions: G5-8)",1.47 ± 0.41
19,"CSc1ccc2c(c1)N(CCC1CCCCN1C)c1ccccc1S2 (stereo not given) [thioridazine] (Biolog plate: PM20, well positions: C1-4)",1.11 ± 0.088
20,"CC1(C)S[C@@H]2[C@H](NC(=O)[C@H](NC(=O)N3CCNC3=O)c3ccccc3)C(=O)N2[C@H]1C(=O)O [Azlocillin] (Biolog plate: PM13, well positions: B1-4)",1.27 ± 0.56
